Source: PubChem
FMDV antiviral – antivirals against foot and mouth disease virus. actives 1.2% (n = 410,000). Potency, µM (series often up to 57.9 µM), hits mostly inhibitors. FMDV antiviral cell-based qHTS. AID 1159524; calls by dose curve; tested in HEK293T cells; also: read-out not given here; nearly all actives have a fitted effect of over 45% in size
MARV entry inh – Marburg virus entry inhibition; Marburg virus pseudotyped entry inhibition, cell reporter; actives 1.8% (n = 300,000); Potency, µM (series often up to 37.8 µM), actives largely listed as inhibitors; calls by dose curve; tested in HEK293 cells
VACV mCherry inh – inhibitors of vaccinia virus infection (mCherry reporter signal). Vaccinia virus mCherry reporter infection, fluorescence. actives 0.63% (n = 310,000). AID 720579. Potency, µM (titrated, usually from 36.5 µM), most hits filed as inhibitors; calls by dose curve; tested in A549 cells; also: nearly all actives have a fitted effect of over 35% in size
Sm TGR block – inhibitors of Schistosoma mansoni thioredoxin glutathione reductase. purified TGR, DTNB reduction, TNB absorbance 405 nm. AID 485364. actives 3% (n = 360,000). Potency, µM (doses to about 114 µM), hits mostly inhibitors. Q962Y6; active = well fitted inhibition curve with a large enough effect; inconclusive = small, poorly fitted or top-dose-only effect; inactive = no such curve, though single readings can be large or run the other way; also: nearly all actives have a fitted effect of over 60% in size
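TGR 20 nM + NADPH 100 uM (dispensed conc.), cpd preinc 15 min RT; start with NADPH (500 uM addition) then DTNB (15 mM addition). Kinetic TNB absorbance, 405 nm filter. Four-parameter Hill fit across titration.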
Lassa entry inh – Lassa virus entry inhibition; Potency, µM (titrated, usually from 37.9 µM), hits mostly inhibitors; actives 1.2% (n = 300,000); AID 540256; Lassa virus pseudotype entry inhibition, cell reporter; calls by dose curve; tested in HEK293 cells; also: nearly all actives have a fitted effect of over 50% in size
Vaccinia Venus – inhibitors of vaccinia virus (Venus reporter). Vaccinia virus Venus reporter expression, fluorescence. Potency, µM (titrated, usually from 36.5 µM), usual class: inhibitors. actives 0.46% (n = 330,000). AID 720580; calls by dose curve; tested in A549 cells; also: nearly all actives have a fitted effect of over 30% in size
Hits are given with their value; . = inactive; ? = inconclusive; / = no result shown; [ ] = another dose, or the depositor's remark. Compounds with a hit are over-represented: about 5.4% of the library has one in this group of screens.

SMILES	FMDV antiviral	MARV entry inh	VACV mCherry inh	Sm TGR block	Lassa entry inh	Vaccinia Venus
CC(=O)c1ccc(C(=O)N2CCc3c(cnc(C)c3CNC(=O)c3ccc4c(c3)OCO4)C2)s1	.	/	.	/	/	.
CC(C)(C)c1ccc(CSc2nnc(-c3ccccn3)n2Cc2ccco2)cc1	?	?	.	.	.	.
CC(=O)Nc1sc2c(c1C(c1ccc(F)cc1)N1CCOCC1)CCCC2 (stereo not drawn)	?	12.6µM	.	?	.	?
Cc1cc(=O)[nH]c(N/N=C/c2ccccn2)n1	.	2.6µM	?	.	7.1µM	?
O=C(/C=C/c1ccc(Cl)cc1)NC(=S)Nc1ccc(C(=O)O)cc1	?	.	.	10µM	.	.
Cc1oc(-c2ccccc2F)nc1CS(=O)(=O)CC(=O)NCCN1CCCC1	.	.	.	.	.	.
O=C(c1ccc(Cl)cc1)C1CCCN(Cc2cccn2-c2ccccn2)C1 (stereo not drawn)	.	3.98µM	.	.	?	.
CN1c2ccccc2N(C)C1(C)c1ccccc1	.	?	.	45µM	?	.
COC(=O)N/N=C/c1cn(Cc2ccc(Cl)cc2Cl)c2ccccc12	.	13µM	.	.	?	.
O=C(/C(Br)=C/Nc1cc(Cl)ccc1Cl)C(F)(F)F	.	?	.	22.4µM	.	.
Cc1cc(C(=O)N/N=C/c2cccc3ccccc23)c(C)o1	.	7.94µM	.	.	.	.
COc1ccc(NC(=S)Nc2cccc(S(=O)(=O)N3CCCCC3)c2)cc1	.	?	.	35µM	.	.
COC(=O)[C@@]1(Cc2ccc(F)cc2)[C@H]2c3cc(C(=O)N(C)C)n(Cc4ccccc4)c3C[C@H]2CN1C(=O)c1ccccc1	?	13µM	.	.	?	?
O=C(Nc1cccc2ccccc12)c1ccc(OC(=S)N2CCOCC2)cc1	/	2.6µM	.	.	1.5µM	.
O=C(O)c1cccc(NC(=O)c2ccc3c(c2)C(=O)N(CC2CCCO2)C3=O)c1 (stereo not drawn)	15.8µM	.	/	.	.	/
Cc1ccc(-n2nc(C(=O)N3CCN(c4ccccc4)CC3)c(=O)n(C)c2=O)cc1	.	/	.	.	?	.
COc1ccc(C(=O)NC(c2ccccc2Cl)c2cc(Cl)c3cccnc3c2O)cc1 (stereo not drawn)	.	/	.[7.34 µM]	.	?	.[7.34 µM]
Cc1cccc(N(C)c2nc3ccc(C)cc3n3cnnc23)c1	.	.	.	.	/	.
C=CCC[C@H](Cc1ccc(F)cc1)C(=O)OC[C@@H](Cc1c[nH]c2ccccc12)NC(=O)[C@@H](CC=C)CC(=O)N[C@H](CO)Cc1ccccc1	.	/	.	/	/	?
O=C(COc1ccc(Cl)cc1Cl)Nc1ccccc1F	.	.	.	/	7.1µM	.
COc1cc(C(=O)Nc2ccc(S(=O)(=O)N3CCc4ccccc43)cc2)cc(OC)c1OC	.	11.6µM	/	.	.	/
Cc1cccc(OCC(=O)Nc2ccc(Cl)c(-c3nc4ccccc4[nH]3)c2)c1	?	?	.	.	.	.
COC(=O)CC1C(=O)NCCN1C(=O)CN1Cc2ccccc2OC(c2ccccc2)C1 (stereo not drawn)	.	/	.	/	/	.
O=C(NCCc1ccccc1)c1ccccc1Cl	.	11.2µM	.	.	?	.
Cc1ccc(NCc2nc3ccccc3n2C)c(C)c1	.	2.5µM	.	.	?	.
SMILES	FMDV antiviral	MARV entry inh	VACV mCherry inh	Sm TGR block	Lassa entry inh	Vaccinia Venus
COc1ccc(NC(=O)Cn2c(=O)oc3cc(S(=O)(=O)NC4CCCC4)ccc32)cc1OC	.	/	.	.	.	.
CC(Oc1ccc(Cl)cc1)C(=O)NCCN1C(=O)S/C(=C\c2cccnc2)C1=O (stereo not drawn)	40µM	?	.	.	?	.
CN(C)c1ccc(/C=N/NC(=O)c2ccccc2)cc1	.	.	.	/	10µM	.
O=C(Cn1ncc(N2CCOCC2)c(Cl)c1=O)c1ccc(Cl)cc1	?	?	.	.	?	.
COc1cc(NC(=O)CSc2nc3ncccc3o2)cc(OC)c1	.	/	.	.	.	.
N#C/C(=C/c1ccc(N2CCOCC2)o1)c1nc2ccccc2[nH]1	.	?	/	?	?	.
CC1=NC(=O)C(N=Nc2cccc(C(=O)O)c2)N1c1ccccc1 (stereo not drawn)	8.9µM	2.6µM	/	.	2.3µM	/
Cc1c(C(=O)NCc2cccc(Cl)c2)sc2nc3n(c(=O)c12)CCCC3	.	/	.	14.1µM	.	.
O=C(Cc1cccs1)N(Cc1cccs1)C1(C(=O)NC2CCCC2)CCCCC1	?	.	/	.	.	/
COc1ccc(-c2noc(CSc3nnc(C)n3-c3ccc(C)c(C)c3)n2)c(OC)c1	.	?	.	.	?	.
COC(=O)C1CCCCN1Cc1ccc2c(c1)CN(Cc1cn[nH]c1-c1ccc(F)cc1)CCO2 (stereo not drawn)	.	/	?	/	/	?
CCc1nnc(NS(=O)(=O)c2ccc(NC(=S)NC(=O)c3ccc(OC)c(OC)c3)cc2)s1	.	.	/	39.8µM	.	/
O=C(NCC(c1cccs1)N1CCOCC1)c1cn(-c2ccccc2)nc1-c1ccc(Cl)cc1 (stereo not drawn)	.	10µM	.	.	.	?
COc1ccccc1CNc1nc(NCc2ccc3occc3c2)c2sccc2n1	25.1µM	/	.	/	/	.
CC(C)CNc1nnnc2c1sc1nc(N3CCOCC3)c3c(c12)CC(C)(C)SC3	?	?	?	.	14µM	.
CCCCC1(CCCC)C(=O)NC(=Nc2cccc(C)c2)NC1=O	.	.	?	.	.	10µM
CC(C)(C)OC(=O)N1CCC(c2c(C(=O)NCCN3CCOCC3)cnn2-c2ccc(F)cc2F)CC1	.	/	.	.	.	.
COc1ccc(-n2cccc2/C=C/[N+](=O)[O-])cc1	28µM	?	.	25µM	?	.
Cc1ccc([C@H]2/C(=C(\O)c3ccc(OC(C)C)cc3)C(=O)C(=O)N2CCN2CCOCC2)cc1	/	.	/	/	/	/
Cc1ccc(CN2C3CCCC2CC(NC(=O)c2ccc(F)cc2)C3)cc1 (stereo not drawn)	.	7.08µM	.	.	.	.
NCCCn1c(C(=O)c2ccc(Cl)cc2)c2ccc([N+](=O)[O-])cc2[n+]1[O-]	.	/	7.08µM	?	/	?
CCOc1ccc(NC2C=CS(=O)(=O)C2)cc1 (stereo not drawn)	.	?	.	28µM	.	.
Cc1cccc(N2CCN(Cc3nnc(-c4ccc5c(c4)OCO5)o3)CC2)c1C	.	?	.	.	.	.
COc1ccc(C(=O)NCc2nc(-c3cccc(NC(=O)c4ccc(C)s4)c3)oc2C)cc1	.	/	.	/	/	.
CCOc1ccc2[nH]c(=O)c(C(c3nnnn3Cc3ccco3)N3CCC(C)CC3)cc2c1 (stereo not drawn)	.	?	/	45µM	.	.
S=C(NCc1ccc(Cl)cc1)Nc1ccncc1	.	/	/	35.5µM	/	/
O=C(Cn1c(=O)n2nc(-c3cccc(F)c3)nc2c2ccccc21)N1CCN(c2ccccc2F)CC1	.	/	.	.	.	.
